{"source": "PubChem BioAssay AID623870", "about": "(Broad Institute, 2012)", "note": "Among all 390,000 compounds or so, about 2,600 (0.67%) were called active. This is one part of a sample in which actives are shown more often than they occur.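 How the source made its calls: active means mean inhibition of replicates at least 50% and at least half of replicates each reaching 50%; inconclusive means half or more replicates reach 50% but mean below 50%; inactive means the rest.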"}
{"molecular_target": "Transforming acidic coiled-coil-containing protein 3 (Homo sapiens) (UniProt Q9Y6A5)", "experiment": "disruptors of ARNT/TACC3 protein interaction, primary screen, biochemical, AlphaScreen, single concentration (AID 623870);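 further: 0% = complete ARNT plus TACC3 wells and 100% = ARNT alone without TACC3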", "conditions": "AlphaScreen His-ARNT PAS-B/GST-TACC3 binding, luminescence; at 9.99 µM; active compounds read high; TACC3 fragment carries E629A point mutation"}
{"compound": "O=C(NCc1cccnc1)c1nc(-c2cccs2)no1", "inhibition": "-5.94% (inactive)"}
{"compound": "COc1ccc(NC(=O)N(C)C[C@@H]2Oc3ccc(NS(C)(=O)=O)cc3C(=O)N([C@@H](C)CO)C[C@@H]2C)cc1", "inhibition": "-7.68% (inactive)"}
{"compound": "CC[C@@H](C)[C@H](NC(=O)CCc1c(C)c2cc3c4c(oc3c(C)c2oc1=O)CCCC4)C(=O)O", "inhibition": "-0.229% (inactive)"}
{"compound": "O=C(Nc1nnc(C2=COCCO2)o1)c1ccc([N+](=O)[O-])s1", "inhibition": "32.6% (inactive)"}
{"compound": "CCOc1ccc(-n2c(O)c(/C=N/Nc3nnc(C)c(=O)[nH]3)c3ccccc3c2=O)cc1", "inhibition": "66.5% (active)"}
{"compound": "O=C(CCCN1C(=O)c2cccc3cccc(c23)C1=O)N1CCN(Cc2ccc3c(c2)OCO3)CC1", "inhibition": "-11.4% (inactive)"}
{"compound": "CCCNC(=O)C[C@@H]1CC[C@H]2[C@H](COc3ccc(NC(=O)CCC)cc3C(=O)N2C)O1", "inhibition": "-12.3% (inactive)"}
{"compound": "C[C@@H]1CCCCO[C@H](CN(C)C(=O)CCC(F)(F)F)[C@H](C)CN([C@@H](C)CO)C(=O)c2cc(NC(=O)CCCCCC(=O)Nc3ccccc3N)ccc2O1", "inhibition": "0.568% (inactive)"}
{"compound": "O=C1CSC(=S)N1/N=C/c1ccc(O)c([N+](=O)[O-])c1", "inhibition": "12.1% (inactive)"}
{"compound": "Cn1c(N)c(C(=O)COC(=O)c2ccc3ccccc3c2)c(=O)n(C)c1=O", "inhibition": "-4.71% (inactive)"}
{"compound": "COc1ccc(S(=O)(=O)N(C)C[C@@H]2OCc3ccccc3-c3ccccc3C(=O)N([C@@H](C)CO)C[C@@H]2C)cc1", "inhibition": "-0.955% (inactive)"}
{"compound": "C[C@@H]1CN([C@@H](C)CO)C(=O)c2cc(-c3cncnc3)cnc2O[C@@H]1CN(C)C(=O)c1ccccc1F", "inhibition": "-2.75% (inactive)"}
{"compound": "COc1ccccc1S(=O)(=O)N[C@@H]1C=C[C@H](CC(=O)N2CCOCC2)O[C@@H]1CO", "inhibition": "-20.1% (inactive)"}
{"compound": "CO[C@@H]1CN(C)C(=O)c2ccc(NC(=O)Nc3c(C)noc3C)cc2OC[C@@H](C)N(C(=O)Nc2cccc(Cl)c2)C[C@H]1C", "inhibition": "4.61% (inactive)"}
{"compound": "COCC(=O)Nc1ccc2c(c1)[C@@H]1C[C@H](CC(=O)NCc3ccc(Cl)cc3)O[C@H](CO)[C@@H]1O2", "inhibition": "-8.13% (inactive)"}
{"compound": "Cc1ccc(OS(=O)Nc2cccc3nccnc23)cc1", "note": "(stereo not drawn)", "inhibition": "69.3% (active)"}
{"compound": "N/C(=N\\OC(=O)Cc1ccc([N+](=O)[O-])cc1)c1ccccn1", "inhibition": "55.4% (active)"}
{"compound": "C[C@H](CO)N1C[C@H](C)[C@H](CN(C)CC2CC2)OCCCC[C@H](C)Oc2ccc(NS(=O)(=O)c3cccs3)cc2C1=O", "inhibition": "-8.86% (inactive)"}
{"compound": "C[C@H](CO)N1C[C@H](C)[C@@H](CN(C)Cc2ccncc2)Oc2ncc(C#CC3CC3)cc2C1=O", "inhibition": "-1.14% (inactive)"}
{"compound": "Cc1cccc(NC(=S)N(CCN(C)C)C(C)c2ccco2)c1", "note": "(stereo not drawn)", "inhibition": "-28.1% (inactive)"}
{"compound": "COc1ccccc1NC1=NC(c2ccc(Cl)cc2)N=C(N)N1", "note": "(stereo not drawn)", "inhibition": "-1.44% (inactive)"}
{"compound": "CCn1cc(/C=C2/SC(=S)NC2=O)c(C)n1", "inhibition": "23.8% (active)"}
{"compound": "CN1C[C@H]2[C@@H](c3ccccc31)[C@@H](CO)N2Cc1ccccc1", "inhibition": "2.13% (inactive)"}
{"compound": "COc1ccc(-c2ccc([C@@H]3[C@@H](C#N)N(C(=O)C4CCC4)[C@@H]3CO)cc2)cc1", "inhibition": "-0.479% (inactive)"}
{"compound": "COC(=O)CCCCCCC(=O)Nc1ccc(C2OC(CSc3nc(-c4ccccc4)c(-c4ccccc4)o3)CC(c3ccc([N+](=O)[O-])cc3)O2)cc1", "note": "(stereo not drawn)", "inhibition": "1.18% (inactive)"}
{"compound": "C[C@H]1CN([C@@H](C)CO)C(=O)c2cc(/C=C/c3ccccc3)cnc2O[C@H]1CN(C)Cc1cccc(C(=O)O)c1", "inhibition": "-2.95% (inactive)"}
{"compound": "COc1ccc(-c2ccc3c(c2)O[C@H](CN(C)Cc2ccccc2C(=O)O)[C@H](C)CN([C@@H](C)CO)S3(=O)=O)cc1", "inhibition": "5.2% (inactive)"}
{"compound": "C[C@H](CO)N1C[C@H](C)[C@H](CN(C)S(C)(=O)=O)Oc2c(NC(=O)Nc3cccc4ccccc34)cccc2C1=O", "inhibition": "8.09% (inactive)"}
{"compound": "COc1ccccc1C1C(C#N)=C(N)Oc2c1c(-c1ccccc1)nn2-c1ccccc1", "note": "(stereo not drawn)", "inhibition": "2.34% (inactive)"}
{"compound": "O=C(CCNC(=O)c1ccccc1)NN=Cc1ccc(Br)o1", "inhibition": "0.9% (inactive)"}
{"compound": "COc1c(O)cc2oc(-c3ccc(O)c(O)c3)cc(=O)c2c1O", "inhibition": "36.8% (active)"}
{"compound": "CO[C@@H]1CN(C)C(=O)c2cc(NC(=O)C3CCC3)ccc2OC[C@H](C)N(Cc2ccccn2)C[C@H]1C", "inhibition": "2.51% (inactive)"}
{"compound": "C[C@@H]1CN([C@@H](C)CO)C(=O)c2cc(NS(=O)(=O)c3cccs3)ccc2O[C@H]1CN(C)CC1CCCCC1", "inhibition": "54.3% (active)"}
{"compound": "C[C@@H]1CN([C@H](C)CO)C(=O)c2cc(NS(=O)(=O)c3ccccc3)ccc2O[C@H]1CN(C)S(=O)(=O)c1cccs1", "inhibition": "0.265% (inactive)"}
{"compound": "C[C@@H]1CN([C@@H](C)CO)C(=O)CCCn2cc(nn2)CO[C@H]1CN(C)C(=O)Nc1ccc(N2CCCCC2)cc1", "inhibition": "4.48% (inactive)"}
{"compound": "CN1C[C@H]2[C@@H](c3ccccc31)[C@@H](CO)N2C(=O)Nc1ccccc1", "inhibition": "-0.471% (inactive)"}
{"compound": "C[C@H](CO)N1C[C@H](C)[C@H](CN(C)C)Oc2ccc(NC(=O)Cc3ccccc3)cc2CC1=O", "inhibition": "-9.42% (inactive)"}
{"compound": "COc1cccc(S(=O)(=O)N[C@H]2CC[C@H](CCN)O[C@H]2CO)c1", "inhibition": "0.015% (inactive)"}
{"compound": "O=C(C[C@H]1C[C@@H]2c3cc(NC(=O)C4CCOCC4)ccc3O[C@@H]2[C@H](CO)O1)NCC1CC1", "inhibition": "-7.92% (inactive)"}
{"compound": "CO[C@H]1CN(C)C(=O)c2ccc(NC(=O)C3CC3)cc2OC[C@H](C)N(CCc2ccccc2)C[C@H]1C", "inhibition": "-7.12% (inactive)"}
{"compound": "Cc1noc(C)c1NC(=O)N[C@H]1C=C[C@@H](CC(=O)Nc2ccccc2)O[C@H]1CO", "inhibition": "-3.76% (inactive)"}
{"compound": "COc1ccc(NC(=O)N(C)C[C@H]2OCCCC[C@@H](C)Oc3ccc(NS(=O)(=O)c4ccc(F)cc4)cc3C(=O)N([C@H](C)CO)C[C@H]2C)cc1", "inhibition": "-5.89% (inactive)"}
{"compound": "COc1ccc(CNC(=O)COc2cccnc2[N+](=O)[O-])cc1", "inhibition": "-14.8% (inactive)"}
{"compound": "Cc1ccccc1NC(=O)CSc1ccc2nnc(-c3ccccn3)n2n1", "inhibition": "48% (active)"}
{"compound": "O=C(Nn1cc(C(=O)N2CCN(c3ccccc3F)CC2)c2ccccc2c1=O)c1cnccn1", "inhibition": "68.5% (active)"}
{"compound": "CO[C@H](CN(C)C(=O)c1cnccn1)[C@@H](C)CN([C@@H](C)CO)S(=O)(=O)c1ccc(C)cc1", "inhibition": "3.1% (inactive)"}
{"compound": "OC[C@H]1[C@@H](c2ccc(C#CC3(O)CCCC3)cc2)[C@H]2CN(Cc3cncnc3)CCCCN21", "inhibition": "0.497% (inactive)"}
{"compound": "O=C(C[C@@H]1C[C@@H]2c3cc(NC(=O)CC4CC4)ccc3O[C@@H]2[C@@H](CO)O1)NCCN1CCCCC1", "inhibition": "-1.06% (inactive)"}
{"compound": "C[C@@H]1CN([C@@H](C)CO)C(=O)c2cccc(NC(=O)Nc3ccc(C(F)(F)F)cc3)c2O[C@@H]1CN(C)S(=O)(=O)c1cccs1", "inhibition": "-2.19% (inactive)"}
{"compound": "OCCn1c(-c2ccccc2)csc1=Nc1ccccc1", "inhibition": "51% (active)"}
{"compound": "Oc1c(CN2CCCC2)cc(COCc2ccccc2)c2cccnc12", "inhibition": "64.5% (active)"}
{"compound": "C[C@@H]1CN([C@@H](C)CO)S(=O)(=O)c2ccc(C3=CCCC3)cc2O[C@H]1CN(C)C(=O)CC1CC1", "inhibition": "3.76% (inactive)"}
{"compound": "COCC(=O)N1C[C@H]2[C@@H](c3ccccc31)[C@@H](CO)N2Cc1ccccc1", "inhibition": "4.41% (inactive)"}
{"compound": "CN(C)c1ccc2c(c1)[C@H]1C[C@H](CC(=O)O)O[C@H](CO)[C@H]1O2", "inhibition": "22.1% (inactive)"}
{"compound": "C[C@@H]1CCCCO[C@@H](CN(C)S(=O)(=O)c2cn(C)cn2)[C@H](C)CN([C@H](C)CO)C(=O)c2cc(NC(=O)NC3CCCCC3)ccc2O1", "inhibition": "-15% (inactive)"}
{"compound": "COc1ccccc1Nc1nc(N)nc(CSC(=S)N2CCOCC2)n1", "inhibition": "0.944% (inactive)"}
{"compound": "COCC(=O)N1CC[C@@H]2[C@@H](CO)Nc3ccc(-c4ccc(C(=O)N(C)C)cc4)cc3[C@@H]21", "inhibition": "-12.5% (inactive)"}
{"compound": "COc1ccccc1NC(=O)N(C)C[C@@H]1Oc2ncc(C#CCC(C)C)cc2C(=O)N([C@@H](C)CO)C[C@@H]1C", "inhibition": "-5.04% (inactive)"}
{"compound": "O=C(COc1ccccc1F)Nc1nc(-c2ccccn2)cs1", "inhibition": "69.7% (active)"}
{"compound": "CNC(=S)N/N=C/c1ccc(N2CCOCC2)s1", "inhibition": "46.8% (active)"}
{"compound": "Cc1noc(C)c1NC(=O)Nc1cccc2c1O[C@H](CN(C)C(=O)Nc1c(C)noc1C)[C@@H](C)CN([C@@H](C)CO)C2=O", "inhibition": "2.88% (inactive)"}
{"compound": "Cc1cc(C(=O)Nc2ccc3c(c2)C(=O)N(C)[C@@H]2CC[C@@H](CC(=O)NC4CCCC4)O[C@@H]2CO3)no1", "inhibition": "-5.47% (inactive)"}
{"compound": "COc1ccc(-c2ccc3c(c2)[C@H]2[C@H](CCN2S(=O)(=O)c2ccccc2F)[C@H](CO)N3)cc1", "inhibition": "-0.779% (inactive)"}
{"compound": "C[C@@H]1CN([C@@H](C)CO)C(=O)c2cc(NC(=O)C3CCCCC3)ccc2O[C@@H]1CN(C)S(=O)(=O)c1ccc(F)cc1", "inhibition": "-1.9% (inactive)"}
{"compound": "O=C(CN1C(=O)C2C3C=CC(C3)C2C1=O)Nc1nc(-c2ccccn2)cs1", "note": "(stereo not drawn)", "inhibition": "73.4% (active)"}
{"compound": "COCCNC(=O)C[C@H]1CC[C@@H]2[C@@H](COc3ccc(NC(=O)C4CCOCC4)cc3C(=O)N2C)O1", "inhibition": "-6.26% (inactive)"}
{"compound": "CC(=O)/C(=N\\Nc1ccc(Cl)cc1Cl)Sc1cccc2cccnc12", "inhibition": "61.1% (active)"}
{"compound": "Cn1c(=O)c2c(nc(N/N=C/c3cccs3)n2Cc2ccc(Br)cc2)n(C)c1=O", "inhibition": "12.7% (inactive)"}
{"compound": "COc1ccc(Nc2ncc(C(=O)N3CCN(c4ccccc4OC)CC3)c3ccccc23)cc1", "inhibition": "1.33% (inactive)"}
{"compound": "C[C@@H]1CN([C@H](C)CO)S(=O)(=O)c2ccc(C#CCN(C)C)cc2O[C@@H]1CN(C)C(=O)CN(C)C", "inhibition": "-1.64% (inactive)"}
{"compound": "O=C(C[C@H]1CC[C@H]2[C@@H](COC[C@H](O)CN2Cc2ccncc2)O1)NCC1CC1", "inhibition": "14.4% (inactive)"}
{"compound": "Cc1cc(F)ccc1S(=O)(=O)N1CCCOC1CNC(=O)C(=O)NCCC1=CCCCC1", "note": "(stereo not drawn)", "inhibition": "3.52% (inactive)"}
{"compound": "CO[C@@H]1CN(C)C(=O)c2cc(NS(=O)(=O)c3cn(C)cn3)ccc2OC[C@@H](C)NC[C@H]1C", "inhibition": "1.1% (inactive)"}
